# Measurements as given in PubChem BioAssay (Tox21).
# A number with no mark means an inactive call. Inconclusive results are not listed. Entries that show only a call come without a potency. The source made the active and inactive calls. Unless noted, calls follow the shape of the dose curve; as a rule, active = well fitted curve in the direction sought with a large enough effect in the repeat runs; inconclusive = weak or mixed curves; inactive = no such curve, though single readings can be large; an effect the other way counts as inactive or inconclusive.
# Experiments:
# [1] = qHTS assay to identify small molecule agonists of the hypoxia (HIF-1) signaling pathway - cell viability counter screen (AID 1224844; calls by dose curve; also: nearly all actives have a fitted effect of over 50% in size)
# How it was run: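 HRE-bla ME-180 cells in medium with 0.5% dialyzed FBS were preincubated 5 hrs at 37C, exposed to compounds for 17 hrs, then viability was read as CellTiter-Glo luminescence after 30 min at room temperature, in the reporter wells.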
# [2] = qHTS assay to identify small molecule agonists of H2AX (AID 1224845; active = well fitted activation curve with a large enough effect in the signal ratio in the repeat runs, not every such curve was filed as active; the % refers to the signal ratio)
# How it was run: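 Phospho-H2AX Ser139 measured by HTRF (ex 320 nm; em 665 and 620 nm) after 24 hr antibody incubation. Compounds, 15 concentrations, 0.76% DMSO, were applied to CHO-K1 cells for 3hr at 37C before lysis.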
# [3] = qHTS assay to identify small molecule agonists of the hypoxia (HIF-1) signaling pathway (AID 1224846; active = well fitted activation curve with a large enough effect in the signal ratio in the repeat runs, not every such curve was filed as active; the % refers to the signal ratio)
# How it was run: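 HRE-bla ME-180 cells (beta-lactamase reporter under hypoxia response element) were plated at 2,000 cells/well in medium with 0.5% dialyzed FBS, rested 5 hrs, then given compounds in DMSO for 17 hrs at 37C, 5% CO2. Reporter induction was read with CCF4-AM FRET substrate.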
# [4] = qHTS assay to identify small molecule agonists of H2AX - cell viability counter screen (AID 1224847; calls by dose curve; also: top concentration of the series differs between compounds; nearly all actives have a fitted effect of over 30% in size)
# How it was run: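 Read-out: CellTiter-Glo luminescence, 30 min RT. Cells: wild-type CHO-K1, 1000/well, 10% FBS, plated overnight at 37C. Treatment: 15 concentrations, 3 hr, 37C, 0.76% DMSO.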
# [5] = qHTS RealTime-Glo MT Cell Viability Assay in HepG2 cells - 24 hour (AID 1224867); also: nearly all actives have a fitted effect of over 50% in size
# How it was run: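 Tox21 10K library screened in qHTS format on HepG2 cells carrying RealTime-Glo reagents. Compounds were added after a 5 h preincubation, and the luminescent signal from continuous culture was measured repeatedly during 40 h treatment.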
# [6] = qHTS RealTime-Glo MT Cell Viability Assay in HEK293 cells - 32 hour (AID 1224868); also: top concentration of the series differs between compounds; nearly all actives have a fitted effect of over 50% in size
# How it was run: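 Luminescence generated by NanoLuc from substrate produced by living HEK293 cells served as the viability signal. Each value reflects the reading at its stated time point during continuous 40 h compound exposure at 37 C.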
# [7] = A CellTox Green Cytotoxicity Assay to monitor cytotoxicity in HEK293 cells - 0 hour (AID 1224869); also: nearly all actives have a fitted effect of over 50% in size; also: potency is read from the fitted curve at half-maximal effect
# How it was run: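 HEK293 cells premixed with CellTox Green dye were seeded at 600 cells/well and left 5 h at 37 C/5% CO2 before pin transfer of 23 nL compound in DMSO. Fluorescence from dye bound to dead-cell DNA was read during 40 h treatment.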
# [8] = qHTS RealTime-Glo MT Cell Viability Assay in HepG2 cells - 40 hour (AID 1224870); also: nearly all actives have a fitted effect of over 50% in size
# How it was run: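 Real-time viability: cells seeded at 600 per well together with NanoLuc and cell-permeant prosubstrate, compounds added after 5 h incubation. Luminescence tracked at 0, 8, 16, 24, 32 and 40 h of exposure.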
structure (smiles),measurement,setting,value
COC(=O)CC(C(C)=O)C(=O)OC (stereo not drawn),Potency,[1],inactive
same,Potency,[2],inactive
same,outcome,[3],inactive
same,Potency,[4],inactive
same,Potency,[5],inactive
same,Potency,[6],inactive
same,Potency,[7],inactive
same,Potency,[8],inactive
BrC(Br)C(Br)Br,Potency,[1],inactive
same,Potency,[2],inactive
same,outcome,[3],inactive
same,Potency,[4],inactive
same,Potency,[5],inactive
same,Potency,[6],inactive
same,Potency,[7],inactive
same,Potency,[8],inactive
O=C1OC[C@H](Cc2cccc(O)c2)[C@H]1Cc1cccc(O)c1,Potency,[1],inactive
same,Potency,[2],inactive
same,outcome,[3],inactive
same,Potency,[4],inactive
same,Potency,[5],inactive
same,Potency,[6],inactive
same,Potency,[7],inactive
same,Potency,[8],inactive
CNC1CCCN(c2c(F)cc3c(=O)c(C(=O)O)cn(C4CC4)c3c2OC)C1 (stereo not drawn),Potency,[1],inactive
same,Potency,[2],inactive
same,outcome,[3],inactive
same,Potency,[4],inactive
same,Potency,[5],inactive
same,Potency,[6],inactive
same,Potency,[7],inactive
same,Potency,[8],inactive
Cc1ccc(S(=O)(=O)NC(=O)NC2CCCCC2)cc1,Potency,[1],inactive
same,Potency,[2],inactive
same,outcome,[3],inactive
same,Potency,[4],inactive
same,Potency,[5],inactive
same,Potency,[6],inactive
same,Potency,[7],inactive
same,Potency,[8],inactive
COC(CC(C)CCCC(C)(C)O)OC (stereo not drawn),Potency,[1],inactive
same,Potency,[2],inactive
same,outcome,[3],inactive
same,Potency,[4],inactive
same,Potency,[5],inactive
same,Potency,[6],inactive
same,Potency,[7],inactive
same,Potency,[8],inactive
CCCCCc1ccco1,Potency,[1],inactive
same,Potency,[2],inactive
same,outcome,[3],inactive
same,Potency,[4],inactive
same,Potency,[5],inactive
same,Potency,[7],inactive
same,Potency,[8],inactive
CC(=O)C(=O)CC(C)C,Potency,[1],inactive
same,Potency,[2],inactive
same,outcome,[3],inactive
same,Potency,[4],inactive
same,Potency,[5],inactive
same,Potency,[6],inactive
same,Potency,[7],inactive
same,Potency,[8],inactive
NC(=O)CCCCC(N)=O,Potency,[1],inactive
same,Potency,[2],inactive
same,outcome,[3],inactive
same,Potency,[4],inactive
same,Potency,[5],inactive
same,Potency,[6],inactive
same,Potency,[7],inactive
same,Potency,[8],inactive
CSSc1ccoc1C,Potency,[1],inactive
same,Potency,[2],inactive
same,outcome,[3],inactive
same,Potency,[4],inactive
same,Potency,[5],inactive
same,Potency,[6],inactive
same,Potency,[7],inactive
same,Potency,[8],inactive
CCN(CC)CC(=O)Nc1c(C)cccc1C(=O)OC,Potency,[1],inactive
same,Potency,[2],inactive
same,outcome,[3],inactive
same,Potency,[4],inactive
same,Potency,[5],inactive
same,Potency,[6],inactive
same,Potency,[7],inactive
same,Potency,[8],inactive
Nc1ccc(S(=O)(=O)NCc2ccccc2)cc1,Potency,[1],inactive
same,Potency,[2],inactive
same,outcome,[3],inactive
same,Potency,[4],inactive
same,Potency,[5],inactive
same,Potency,[7],inactive
same,Potency,[8],inactive
CCOC(=O)N1CCC(Nc2ccc(Cl)cc2N)CC1,Potency,[1],inactive
same,Potency,[2],inactive
same,outcome,[3],inactive
same,Potency,[4],inactive
same,Potency,[5],inactive
same,Potency,[7],inactive
same,Potency,[8],inactive
c1ccc2sc(SSc3nc4ccccc4s3)nc2c1,"activity change, negative = cytotoxicity",[1],-3.54% [at 15.8 µM]
same,activation (H2AX phosphorylation),[2],0.89% [at 31.6 µM]
same,activation,[3],0.936% [at 15.8 µM]
same,"activity change, negative = cytotoxicity",[4],3.41% [at 31.6 µM]
same,"activity change, negative = cytotoxicity",[5],4.65% [at 15.8 µM]
same,cytotoxicity,[7],4.7% [at 15.8 µM]
same,"activity change, negative = cytotoxic",[8],-0.0307% [at 15.8 µM]
O=S(=O)(O)CO,Potency,[1],inactive
same,Potency,[2],inactive
same,outcome,[3],inactive
same,Potency,[4],inactive
same,Potency,[5],inactive
same,Potency,[6],inactive
same,Potency,[7],inactive
same,Potency,[8],inactive
CC(=O)OCCC1CCCCC1,Potency,[1],inactive
same,Potency,[2],inactive
same,outcome,[3],inactive
same,Potency,[4],inactive
same,Potency,[5],inactive
same,Potency,[7],inactive
same,Potency,[8],inactive
CSCC[C@H](NC(=O)[C@H](Cc1c[nH]c2ccccc12)NC(=O)CCNC(=O)OC(C)(C)C)C(=O)N[C@@H](CC(=O)O)C(=O)N[C@@H](Cc1ccccc1)C(N)=O,Potency,[1],inactive
same,Potency,[2],inactive
same,outcome,[3],inactive
same,Potency,[4],inactive
same,Potency,[5],inactive
same,Potency,[6],inactive
same,Potency,[7],inactive
same,Potency,[8],inactive
Nc1nc(-c2ccc([N+](=O)[O-])cc2)cs1,Potency,[1],inactive
same,Potency,[2],inactive
same,outcome,[3],inactive
same,Potency,[4],inactive
same,Potency,[5],inactive
same,Potency,[6],inactive
same,Potency,[7],inactive
same,Potency,[8],inactive
C=C(C)C(=O)OCCC(F)(F)C(F)(F)C(F)(F)C(F)(F)C(F)(F)C(F)(F)F,Potency,[1],inactive
same,Potency,[2],inactive
same,outcome,[3],inactive
same,Potency,[4],inactive
same,Potency,[5],inactive
same,Potency,[6],inactive
same,Potency,[7],inactive
same,Potency,[8],inactive
CCCCC[C@H](O)/C=C/[C@H]1[C@H](O)CC(=O)[C@@H]1C/C=C\CCCC(=O)O,Potency,[1],inactive
same,Potency,[2],inactive
same,outcome,[3],inactive
same,Potency,[4],inactive
same,Potency,[5],inactive
same,Potency,[7],inactive
same,Potency,[8],inactive
O=C(O)CO,Potency,[1],inactive
same,Potency,[2],inactive
same,outcome,[3],inactive
same,Potency,[4],inactive
same,Potency,[5],inactive
same,Potency,[7],inactive
same,Potency,[8],inactive
CCc1ccc(C)cc1,Potency,[1],inactive
same,Potency,[2],inactive
same,outcome,[3],inactive
same,Potency,[4],inactive
same,Potency,[5],inactive
same,Potency,[6],inactive
same,Potency,[7],inactive
same,Potency,[8],inactive
CCC(C)(C)C(=O)O,Potency,[1],inactive
same,Potency,[2],inactive
same,outcome,[3],inactive
same,Potency,[4],inactive
same,Potency,[5],inactive
same,Potency,[6],inactive
same,Potency,[7],inactive
same,Potency,[8],inactive
CC1=CC[C@@H]2C[C@H]1C2(C)C,"activity change, negative = cytotoxicity",[1],7.49% [at 15.8 µM]
same,activation (H2AX phosphorylation),[2],1.37% [at 31.6 µM]
same,activation,[3],-1.3% [at 15.8 µM]
same,"activity change, negative = cytotoxicity",[4],0.589% [at 31.6 µM]
same,"activity change, negative = cytotoxicity",[5],0.892% [at 15.8 µM]
same,"activity change, negative = cytotoxic",[6],2.23% [at 15.8 µM]
same,cytotoxicity,[7],0.458% [at 15.8 µM]
same,"activity change, negative = cytotoxic",[8],1.07% [at 15.8 µM]
FC(F)(F)C(F)(F)C(F)(F)C(F)(F)CCI,Potency,[1],inactive
same,Potency,[2],inactive
same,outcome,[3],inactive
same,Potency,[4],inactive
same,Potency,[5],inactive
same,Potency,[6],inactive
same,Potency,[7],inactive
same,Potency,[8],inactive
CCCCCCCC/C=C/C(=O)O,Potency,[1],inactive
same,Potency,[2],inactive
same,outcome,[3],inactive
same,Potency,[4],inactive
same,Potency,[5],inactive
same,Potency,[7],inactive
same,Potency,[8],inactive
CC(C)C1CCC(C(=O)N[C@H](Cc2ccccc2)C(=O)O)CC1 (stereo partly drawn),Potency,[1],inactive
same,Potency,[2],inactive
same,outcome,[3],inactive
same,Potency,[4],inactive
same,Potency,[5],inactive
same,Potency,[6],inactive
same,Potency,[7],inactive
same,Potency,[8],inactive
O=C(c1ccccc1)C1CCC1,Potency,[1],inactive
same,Potency,[2],inactive
same,outcome,[3],inactive
same,Potency,[4],inactive
same,Potency,[5],inactive
same,Potency,[6],inactive
same,Potency,[7],38.9 µM (active)
same,Potency,[8],inactive
CCC(Cl)CC(Cl)C(Cl)C(Cl)C(Cl)C(C)Cl (stereo not drawn),"activity change, negative = cytotoxicity",[1],-3.49% [at 15.8 µM]
same,activation (H2AX phosphorylation),[2],-1.57% [at 31.6 µM]
same,activation,[3],0.0674% [at 15.8 µM]
same,"activity change, negative = cytotoxicity",[4],-5.22% [at 31.6 µM]
same,"activity change, negative = cytotoxicity",[5],-1.2% [at 15.8 µM]
same,cytotoxicity,[7],15.1% [at 15.8 µM]
same,"activity change, negative = cytotoxic",[8],-0.479% [at 15.8 µM]
